# According to PubChem BioAssay (Tox21):
# Records with an inconclusive call do not appear. Entries that show only a call come without a potency. A number with no mark means an inactive call. The source made the active and inactive calls. Unless noted, calls follow the shape of the dose curve; as a rule, active = well fitted curve in the direction sought with a large enough effect in the repeat runs; inconclusive = weak or mixed curves; inactive = no such curve, though single readings can be large; an effect the other way counts as inactive or inconclusive.
# Tests used:
# [1] = qHTS assay to identify aromatase inhibitors - cell viability counter screen (AID 743084);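 also: cells stimulated with testosterone during compound exposure; nearly all actives have a fitted effect of over 55% in size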; also: potency is read from the fitted curve at half-maximal effect
# [2] = molecular target: Aryl hydrocarbon receptor (Homo sapiens) (UniProt P35869); test: qHTS assay to identify small molecule that activate the aryl hydrocarbon receptor (AhR) signaling pathway (AID 743085); also: nearly all actives have a fitted effect of over 15% in size; also: potency is read from the fitted curve at half-maximal effect;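 as to activation: HG2L7.5c1 human HepG2 liver cells with stably integrated DRE-driven firefly reporter; series mostly up to about 70 µM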
# Chain of Aryl hydrocarbon receptor (Homo sapiens) (P35869 whole entry, looked up): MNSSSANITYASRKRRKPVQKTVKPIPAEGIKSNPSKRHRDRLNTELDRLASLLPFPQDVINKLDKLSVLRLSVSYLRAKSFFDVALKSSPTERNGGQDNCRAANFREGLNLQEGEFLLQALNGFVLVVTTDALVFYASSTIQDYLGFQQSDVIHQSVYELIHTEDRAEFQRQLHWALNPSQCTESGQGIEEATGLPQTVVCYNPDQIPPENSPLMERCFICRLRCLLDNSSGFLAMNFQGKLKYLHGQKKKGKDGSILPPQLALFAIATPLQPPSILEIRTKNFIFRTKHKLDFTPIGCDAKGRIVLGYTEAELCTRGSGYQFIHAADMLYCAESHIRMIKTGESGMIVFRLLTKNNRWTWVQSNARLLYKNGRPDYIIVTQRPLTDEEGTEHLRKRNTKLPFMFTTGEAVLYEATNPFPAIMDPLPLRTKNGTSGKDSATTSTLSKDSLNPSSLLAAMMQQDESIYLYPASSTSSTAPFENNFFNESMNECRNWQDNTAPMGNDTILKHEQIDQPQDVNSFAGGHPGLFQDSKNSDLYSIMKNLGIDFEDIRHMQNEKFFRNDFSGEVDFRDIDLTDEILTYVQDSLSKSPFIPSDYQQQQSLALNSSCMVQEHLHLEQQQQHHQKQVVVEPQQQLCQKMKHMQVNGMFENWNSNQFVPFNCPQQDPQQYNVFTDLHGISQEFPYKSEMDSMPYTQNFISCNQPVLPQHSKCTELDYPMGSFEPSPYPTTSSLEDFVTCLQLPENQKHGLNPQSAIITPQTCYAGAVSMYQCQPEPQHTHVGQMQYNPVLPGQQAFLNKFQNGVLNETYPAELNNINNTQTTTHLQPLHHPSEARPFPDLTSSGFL
# Method in brief: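 Luminescence (ONE-Glo) from a dioxin-responsive-element luciferase reporter in HG2L7.5c1 HepG2 cells after 24 hr compound exposure at 37C; viability measured by CellTiter-Fluor fluorescence beforehand.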
# [3] = qHTS assay to identify small molecule that activate the aryl hydrocarbon receptor (AhR) signaling pathway - cell viability counter screen (AID 743086); also: nearly all actives have a fitted effect of over 45% in size; also: potency is read from the fitted curve at half-maximal effect;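 as to viability change, negative = cytotoxic: HepG2 liver cells carrying the AhR DRE luciferase reporter; series mostly up to about 70 µM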
# Method in brief: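 HepG2-AhR-luc (HG2L7.5c1) cells, 4000/well, were preincubated 5 h at 37C, exposed to compound in qHTS format for 24 hr at 37C, then given CellTiter-Fluor for 30 min; viability was read as fluorescence in the reporter wells.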
# [4] = molecular target: Peroxisome proliferator-activated receptor gamma (Homo sapiens) (UniProt P37231); test: qHTS assay to identify small molecule agonists of the peroxisome proliferator-activated receptor gamma (PPARg) signaling pathway (AID 743094; active = well fitted activation curve with a large enough effect in the signal ratio in the repeat runs, not every such curve was filed as active; the % refers to the signal ratio)
# Chain of Peroxisome proliferator-activated receptor gamma (Homo sapiens) (P37231 whole entry, looked up): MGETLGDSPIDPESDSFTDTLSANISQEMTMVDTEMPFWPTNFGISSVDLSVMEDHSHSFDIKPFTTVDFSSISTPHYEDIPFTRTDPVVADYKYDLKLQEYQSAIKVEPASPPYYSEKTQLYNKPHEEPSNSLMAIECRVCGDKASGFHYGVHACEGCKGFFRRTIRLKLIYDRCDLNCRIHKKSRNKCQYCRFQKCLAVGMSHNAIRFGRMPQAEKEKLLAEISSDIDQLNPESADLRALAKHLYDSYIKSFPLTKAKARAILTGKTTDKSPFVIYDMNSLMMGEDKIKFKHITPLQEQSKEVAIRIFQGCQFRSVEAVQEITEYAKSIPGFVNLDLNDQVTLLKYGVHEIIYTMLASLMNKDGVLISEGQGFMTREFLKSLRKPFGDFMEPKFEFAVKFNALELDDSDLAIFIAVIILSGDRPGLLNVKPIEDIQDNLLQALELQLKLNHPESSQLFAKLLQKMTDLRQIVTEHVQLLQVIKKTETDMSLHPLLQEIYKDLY
# Method in brief: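 Reporter activation was scored by fluorescence of cleaved LiveBLAzer B/G substrate (1 h, room temperature) in PPARg-bla HEK293H cells previously treated 17 h at 37C with DMSO-dissolved compounds.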
# [5] = molecular target: Peroxisome proliferator-activated receptor gamma (Homo sapiens) (UniProt P37231); test: qHTS assay to identify small molecule antagonists of the peroxisome proliferator-activated receptor gamma (PPARg) signaling pathway (AID 743191; calls by dose curve; also: nearly all actives have a fitted effect of over 30% in size; also: potency is read from the fitted curve at half-maximal effect; as to ratio activity, negative = inhibition: series mostly up to about 63 µM)
# Method in brief: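 GeneBLAzer PPARg UAS-bla HEK293H cells carrying a UAS-driven beta-lactamase reporter were plated at 3000 cells/well, preincubated 5 h at 37C, then given compound for 17 h at 37C; LiveBLAzer B/G FRET substrate was read after 1 h at room temperature.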
# [6] = qHTS assay to identify small molecule antagonists of the peroxisome proliferator-activated receptor gamma (PPARg) signaling pathway - cell viability counter screen (AID 743194); also: nearly all actives have a fitted effect of over 55% in size
# Method in brief: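 PPARg-UAS-bla HEK293H cells were plated, rested 5 h at 37 C, then treated with compounds plus rosiglitazone (50 nM final) for 17 h at 37 C; viability was then read by CellTiter-Glo luminescence after 30 min at room temperature.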
# [7] = qHTS assay for small molecule agonists of the antioxidant response element (ARE) signaling pathway - cell viability counter screen (AID 743203; calls by dose curve; also: nearly all actives have a fitted effect of over 55% in size)
# Method in brief: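 Viability counter screen: stably transfected ARE-bla HepG2 line, 16 hrs compound exposure at 37C/5% CO2, ATP-based CellTiter-Glo luminescence measured in the reporter wells.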
# [8] = qHTS assay for small molecule activators of the heat shock response signaling pathway - cell viability counter screen (AID 743209); also: nearly all actives have a fitted effect of over 50% in size
# Method in brief: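 Viability of HSE-bla HeLa cells is measured with CellTiter-Glo in the wells already used for the reporter read. Compound exposure lasts 5 h at 37 C, and luminescence is read after 30 min at room temperature.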
# [9] = molecular target: Peroxisome proliferator-activated receptor delta (Homo sapiens) (UniProt Q03181); test: qHTS assay to identify small molecule agonists of the peroxisome proliferator-activated receptor delta (PPARd) signaling pathway (AID 743212; calls by dose curve)
# Chain of Peroxisome proliferator-activated receptor delta (Homo sapiens) (Q03181 whole entry, looked up): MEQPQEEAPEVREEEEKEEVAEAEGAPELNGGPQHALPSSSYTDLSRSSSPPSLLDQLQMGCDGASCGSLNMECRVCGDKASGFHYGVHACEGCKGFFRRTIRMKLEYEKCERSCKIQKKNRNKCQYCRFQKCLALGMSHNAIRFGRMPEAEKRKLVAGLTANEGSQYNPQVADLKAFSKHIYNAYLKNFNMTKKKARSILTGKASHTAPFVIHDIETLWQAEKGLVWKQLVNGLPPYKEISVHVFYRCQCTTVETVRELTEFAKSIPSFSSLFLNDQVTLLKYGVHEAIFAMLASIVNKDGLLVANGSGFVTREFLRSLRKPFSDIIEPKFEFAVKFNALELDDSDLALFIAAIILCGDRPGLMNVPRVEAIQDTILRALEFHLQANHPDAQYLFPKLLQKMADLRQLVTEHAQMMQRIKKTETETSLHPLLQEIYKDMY
# Method in brief: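 Beta-lactamase reporter read by fluorescence (LiveBLAzer B/G FRET, 2 h, room temperature). Test agents, in DMSO, incubated at 37 C with PPARd-bla HEK293H cells.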
# [10] = molecular target: Bile acid receptor (Homo sapiens) (UniProt Q96RI1); test: qHTS assay to identify small molecule antagonists of the farnesoid-X-receptor (FXR) signaling pathway (AID 743217; active = well fitted inhibition curve with a large enough effect in the signal ratio in the repeat runs, not every such curve was filed as active; the % refers to the signal ratio)
# Chain of Bile acid receptor (Homo sapiens) (Q96RI1 whole entry, looked up): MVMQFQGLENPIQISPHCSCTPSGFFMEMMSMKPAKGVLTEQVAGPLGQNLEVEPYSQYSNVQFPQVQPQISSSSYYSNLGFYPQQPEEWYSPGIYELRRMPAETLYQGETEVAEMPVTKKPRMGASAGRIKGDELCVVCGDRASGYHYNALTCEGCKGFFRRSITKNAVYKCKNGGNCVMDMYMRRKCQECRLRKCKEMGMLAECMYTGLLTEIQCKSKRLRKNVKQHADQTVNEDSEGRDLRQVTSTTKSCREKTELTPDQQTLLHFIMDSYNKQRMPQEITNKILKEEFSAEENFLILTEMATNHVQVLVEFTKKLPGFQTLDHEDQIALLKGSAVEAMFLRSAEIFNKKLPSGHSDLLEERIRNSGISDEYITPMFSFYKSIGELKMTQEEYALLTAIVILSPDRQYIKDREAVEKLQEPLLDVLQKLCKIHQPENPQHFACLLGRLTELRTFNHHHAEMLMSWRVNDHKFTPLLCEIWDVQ
# Method in brief: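 Screen of the Tox21 10K library in quantitative HTS format using FXR-UAS-bla HEK 293T reporter cells. Agonist chenodeoxycholic acid, 50 uM final, added with compounds; 16 h incubation at 37 °C; beta-lactamase FRET fluorescence measured.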
# [11] = qHTS assay to identify small molecule agonists of the farnesoid-X-receptor (FXR) signaling pathway - cell viability counter screen (AID 743218); also: nearly all actives have a fitted effect of over 45% in size
# Method in brief: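 Viability of FXR-bla HEK 293T cells is measured by ATP-based CellTiter-Glo luminescence following 16 h compound treatment at 37 C and a prior 2 h room-temperature beta-lactamase substrate step.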
# [12] = molecular target: Bile acid receptor (Homo sapiens) (UniProt Q96RI1); test: qHTS assay to identify small molecule agonists of the farnesoid-X-receptor (FXR) signaling pathway (AID 743220; active = well fitted activation curve with a large enough effect in the signal ratio in the repeat runs, not every such curve was filed as active; the % refers to the signal ratio)
# Method in brief: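 FXR-UAS-bla HEK 293T cells carrying a UAS-driven beta-lactamase reporter were plated for 5 h at 37C/5% CO2, then exposed to DMSO-dissolved Tox21 10K compounds for 16 h at 37C. A LiveBLAzer B/G FRET substrate was loaded for 2 h at room temperature before fluorescence reading.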
# [13] = qHTS assay to identify small molecule antagonists of the farnesoid-X-receptor (FXR) signaling pathway - cell viability counter screen (AID 743221; active = well fitted cell-killing curve with a large enough effect in the repeat runs, not every such curve was filed as active; also: nearly all actives have a fitted effect of over 50% in size)
# Method in brief: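 Cytotoxicity counter screen run in the FXR-bla reporter wells: HEK 293T cells exposed to compound with 50 uM (final) chenodeoxycholic acid for 16 h, 37 C, then viability measured by CellTiter-Glo luminescence after 30 min, room temperature.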
# [14] = molecular target: Vitamin D3 receptor (Homo sapiens) (UniProt P11473); test: qHTS assay to identify small molecule antagonists of the vitamin D receptor (VDR) signaling pathway (AID 743223; active = well fitted inhibition curve with a large enough effect in the signal ratio in the repeat runs, not every such curve was filed as active; the % refers to the signal ratio)
# Chain of Vitamin D3 receptor (Homo sapiens) (P11473 whole entry, looked up): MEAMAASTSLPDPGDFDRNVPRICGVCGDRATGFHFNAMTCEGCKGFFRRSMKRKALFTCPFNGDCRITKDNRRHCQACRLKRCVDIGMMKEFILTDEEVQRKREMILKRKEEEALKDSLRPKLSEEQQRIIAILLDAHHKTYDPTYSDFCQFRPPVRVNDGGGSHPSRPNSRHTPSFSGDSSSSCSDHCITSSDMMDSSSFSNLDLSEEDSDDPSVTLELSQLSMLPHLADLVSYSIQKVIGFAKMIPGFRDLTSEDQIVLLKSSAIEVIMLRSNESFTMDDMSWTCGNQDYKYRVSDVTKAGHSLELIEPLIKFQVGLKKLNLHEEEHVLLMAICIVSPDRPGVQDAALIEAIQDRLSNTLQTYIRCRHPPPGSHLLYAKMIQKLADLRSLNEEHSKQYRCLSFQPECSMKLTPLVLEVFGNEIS
# Method in brief: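 Antagonist mode: compound added to VDR-bla cells alongside agonist 1alpha,25-dihydroxyvitamin D3 (3 nM final), incubation 16 h at 37C. Read-out is LiveBLAzer FRET fluorescence, 2 h at room temperature.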
# [15] = qHTS assay for small molecule activators of the heat shock response signaling pathway (AID 743210; active = well fitted activation curve with a large enough effect in the signal ratio in the repeat runs, with a control signal flat, not every such curve was filed as active; the % refers to the signal ratio; also: series mostly up to about 63 µM)
# Method in brief: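 Heat shock element–beta-lactamase HeLa reporter cells; qHTS with compounds for 5 h at 37 C; detection by FRET substrate fluorescence after 2.5 h at RT.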
# [16] = qHTS assay to identify small molecule antagonists of the peroxisome proliferator-activated receptor delta (PPARd) signaling pathway - cell viability counter screen (AID 743213); also: nearly all actives have a fitted effect of over 50% in size
# Method in brief: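 PPARd-bla HEK293H cells were treated with compounds plus agonist L165041 (300 nM final) for 17 h at 37 C. Viability was then read in the same wells by CellTiter-Glo luminescence after 30 min at room temperature.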
# [17] = molecular target: Peroxisome proliferator-activated receptor delta (Homo sapiens) (UniProt Q03181); test: qHTS assay to identify small molecule antagonists of the peroxisome proliferator-activated receptor delta (PPARd) signaling pathway (AID 743215; active = well fitted inhibition curve with a large enough effect in the signal ratio in the repeat runs, not every such curve was filed as active; the % refers to the signal ratio;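 also: cells stimulated with agonist L165041 at 300 nM final during compound exposure; series mostly up to about 62 µM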)
# Method in brief: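 Plated HEK293H PPARd-bla cells rested 5 h at 37 C and 5% CO2. Compound, then agonist L165041 at 300 nM final, was added; 17 h at 37 C followed. Substrate loading, 2 h room temperature, fluorescence measured.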
# [18] = molecular target: Vitamin D3 receptor (Homo sapiens) (UniProt P11473); test: qHTS assay to identify small molecule agonists of the vitamin D receptor (VDR) signaling pathway (AID 743222; calls by dose curve)
# Method in brief: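 Fluorescence from cleaved LiveBLAzer B/G FRET substrate served as readout. VDR-bla cells had been treated 16 h at 37C with test compounds in DMSO, following a 4 h settling period, and substrate was loaded for 2 h at RT.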
# [19] = qHTS assay to identify small molecule agonists of the peroxisome proliferator-activated receptor delta (PPARd) signaling pathway - cell viability counter screen (AID 743211); also: nearly all actives have a fitted effect of over 55% in size
# Method in brief: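 Viability was measured as CellTiter-Glo luminescence (30 min, room temperature) in the same wells as the beta-lactamase readout. GeneBLAzer PPARd UAS-bla HEK293H cells received compound after 5 h plating and were incubated 17 h at 37 C.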
# [20] = qHTS assay for small molecule agonists of the antioxidant response element (ARE) signaling pathway (AID 743202; active = well fitted activation curve with a large enough effect in the signal ratio in the repeat runs, not every such curve was filed as active; the % refers to the signal ratio)
# Method in brief: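 Following a 16 h, 37 C exposure of reporter HepG2 cells (ARE-driven beta-lactamase, 2,000 cells/well) to compounds, FRET substrate was applied for 2 h at room temperature and fluorescence intensity recorded.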
smiles,measurement,setting,value
CCC(Cl)CCC(Cl)C(Cl)CC(Cl)C(Cl)C(Cl)CCl (configuration not stated),Potency,[1],inactive
same,Potency,[2],inactive
same,Potency,[3],inactive
same,Potency,[4],inactive
same,Potency,[5],inactive
same,Potency,[6],inactive
same,Potency,[7],inactive
same,Potency,[8],inactive
same,Potency,[9],inactive
same,Potency,[10],inactive
same,Potency,[11],inactive
same,Potency,[12],inactive
same,Potency,[13],inactive
same,outcome,[14],inactive
CCOc1ccc(N=Nc2ccc(/C=C/c3ccc(N=Nc4ccc(OCC)cc4)cc3S(=O)(=O)O)c(S(=O)(=O)O)c2)cc1,Potency,[1],26.9 µM (active)
same,Potency,[2],inactive
same,Potency,[3],19 µM (active)
same,Potency,[4],inactive
same,Potency,[5],inactive
same,Potency,[6],inactive
same,Potency,[7],inactive
same,Potency,[8],inactive
same,Potency,[15],inactive
same,Potency,[9],inactive
same,Potency,[16],inactive
same,Potency,[17],inactive
same,Potency,[11],inactive
same,Potency,[13],inactive
same,Potency,[18],inactive
same,outcome,[14],inactive
C#CCN(C)CCCOc1ccc(Cl)cc1Cl,Potency,[1],inactive
same,Potency,[2],23.7 µM (active)
same,Potency,[3],inactive
same,Potency,[4],inactive
same,Potency,[5],inactive
same,Potency,[6],inactive
same,Potency,[7],inactive
same,Potency,[8],inactive
same,Potency,[15],inactive
same,Potency,[19],inactive
same,Potency,[9],inactive
same,Potency,[16],inactive
same,Potency,[10],inactive
same,Potency,[11],inactive
same,Potency,[12],inactive
same,Potency,[13],inactive
same,Potency,[18],inactive
same,outcome,[14],inactive
CCOC(=O)NCCOc1ccc(Oc2ccccc2)cc1,Potency,[1],inactive
same,Potency,[2],inactive
same,Potency,[3],inactive
same,Potency,[4],inactive
same,Potency,[5],38.9 µM (active)
same,Potency,[7],inactive
same,Potency,[8],inactive
same,Potency,[15],inactive
same,Potency,[19],inactive
same,Potency,[9],inactive
same,Potency,[10],inactive
same,Potency,[12],inactive
same,Potency,[13],inactive
same,outcome,[14],inactive
C/C=C/C(=O)CC,Potency,[1],inactive
same,Potency,[2],inactive
same,Potency,[3],inactive
same,Potency,[4],inactive
same,"ratio activity, negative = inhibition",[5],6.72% [at 13.2 µM]
same,activation,[20],-1.61% [at 18.1 µM]
same,"viability change, negative = cytotoxic",[7],0.863% [at 18.1 µM]
same,"activity change, negative = cytotoxicity",[8],2.01% [at 13.2 µM]
same,activation,[15],-0.278% [at 13.2 µM]
same,"activity change, negative = cytotoxicity",[19],2.34% [at 13.2 µM]
same,activation,[9],2.05% [at 13.2 µM]
same,"viability change, negative = cytotoxic",[16],3.59% [at 13.7 µM]
same,"ratio activity, negative = inhibition",[17],2.27% [at 13.7 µM]
same,"viability change, negative = cytotoxic",[11],6.33% [at 13.2 µM]
same,"activity change, negative = cytotoxicity",[13],-0.419% [at 13.2 µM]
CCCCCCCCCCCCN1CCCCCC1=O,Potency,[1],inactive
same,Potency,[2],inactive
same,Potency,[3],inactive
same,Potency,[4],inactive
same,Potency,[5],inactive
same,Potency,[6],inactive
same,Potency,[7],inactive
same,Potency,[19],inactive
same,Potency,[9],inactive
same,Potency,[16],inactive
same,Potency,[10],inactive
same,Potency,[11],inactive
same,Potency,[12],inactive
same,Potency,[18],inactive
CC(COCCO)OCCO (configuration not stated),Potency,[1],inactive
same,Potency,[2],inactive
same,Potency,[3],inactive
same,Potency,[4],inactive
same,Potency,[5],inactive
same,Potency,[6],inactive
same,Potency,[7],inactive
same,Potency,[8],inactive
same,Potency,[15],inactive
same,Potency,[19],inactive
same,Potency,[16],inactive
same,Potency,[10],inactive
same,Potency,[11],inactive
same,Potency,[12],inactive
same,Potency,[13],inactive
same,outcome,[14],inactive
CCCCC(CC)COC(=O)COc1ccc(Cl)cc1Cl (configuration not stated),Potency,[1],inactive
same,Potency,[2],inactive
same,Potency,[3],inactive
same,Potency,[4],inactive
same,Potency,[5],inactive
same,Potency,[6],inactive
same,Potency,[7],inactive
same,Potency,[8],inactive
same,Potency,[15],inactive
same,Potency,[19],inactive
same,Potency,[16],inactive
same,Potency,[11],inactive
same,Potency,[13],inactive
same,Potency,[18],inactive
same,outcome,[14],inactive
